Screens (PubChem BioAssay)
Compounds with a hit are over-represented: about 10% of the library has one in this group of screens.
CCT modulator: modulators of cytosolic chaperonin (CCT/TRiC) activity; purified chaperonin ATPase assay, HTRF ADP detection, 30 min; activity change, % (no concentration beside the values), hits read low; 360,000 compounds, 0.3% hits; in the data active means activity change below about -30%
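First, chaperonin was dispensed at 40 nM or 20 nM final depending on batch activity. Next, compounds were pinned at 76 uM and ATP added at 10 uM. After 30 min at 37 °C, ADP detection reagents ran 30 min at ambient temperature.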
PLK1 PBD block: PLK1 (human) polo-box domain binding inhibition; P53350; Plk1 PBD binding of FITC phosphopeptide, fluorescence polarization; Potency, µM, inactives show max response, negative = inhibition, hits mostly inhibitors; 360,000 compounds, 2.8% hits; AID 720504; further: potency means the concentration at half of the fitted maximal effect; series mostly up to about 57 µM; nearly all actives have a fitted effect of over 65% in size
G9a inh: inhibitors of human histone lysine methyltransferase G9a. Potency, µM (titrated, usually from 102 µM), for inactives: at the top dose activity, negative = inhibition, usual class: inhibitors. Q96KQ7. 350,000 compounds, 8.8% hits. G9a H3K9 monomethylation, AlphaScreen, 2 h. AID 504332; further: potency means the concentration at half of the fitted maximal effect; nearly all actives have a fitted effect of over 75% in size
Target sequence (Q96KQ7 913-1193 limits assumed): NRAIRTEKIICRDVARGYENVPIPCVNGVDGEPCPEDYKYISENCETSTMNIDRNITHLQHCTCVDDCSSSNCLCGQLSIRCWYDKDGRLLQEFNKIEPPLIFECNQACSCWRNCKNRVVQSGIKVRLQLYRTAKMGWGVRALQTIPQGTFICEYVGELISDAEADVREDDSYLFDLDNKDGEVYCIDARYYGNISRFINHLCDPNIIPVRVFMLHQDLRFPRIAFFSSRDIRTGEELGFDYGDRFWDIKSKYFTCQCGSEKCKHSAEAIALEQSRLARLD
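Using a bead-based AlphaScreen, monomethylated H3K9 product from 2 h room-temperature reactions (G9a 20 nM, peptide 500 nM, SAM 20 uM) was detected with 0.5 ug/mL rabbit anti-H3K9me1 antibody.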
Mm-Cpn inhibitor: inhibitors of Methanococcus maripaludis chaperonin TRiC (MmCpn) | purified Mm-Cpn ATPase, ADP Transcreener TR-FRET | Potency, µM (top dose mostly 76.9 µM), for the others: at the top dose activity, negative = inhibition, most hits filed as inhibitors | 330,000 compounds, 0.031% hits; further: potency means the concentration at half of the fitted maximal effect; nearly all actives have a fitted effect of over 80% in size
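ATPase turnover read by TR-FRET ADP competition (Eu cryptate antibody/ADP-d2, 665/590 nm): 10uM ATP final, 25nM Mm-CPN final, 30 min 37degC after 10-min compound preincubation, pH 7.4 Tris/KCl/MgCl2/DTT buffer.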
Sfp inh: inhibitors of Bacillus subtilis Sfp phosphopantetheinyl transferase | 310,000 compounds, 3.5% hits | Potency, µM, inactives show largest response in the series, negative = inhibition, actives largely listed as inhibitors | Biochemical Sfp PPTase activity, qHTS | Q9F4F7;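 further: the enzyme is Sfp with the accession as filed and its product quenches rhodamine fluorescence; potency means the concentration at half of the fitted maximal effect; 0% = enzyme reaction without inhibitor and -100% = no enzyme wells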
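After 15 min at room temperature with compound, 15 nM Sfp received 5 uM rhodamine-CoA plus 12.5 uM BHQ-2-ybbR (50 mM Hepes pH 7.6, 10 mM MgCl2). Rate came from the fluorescence difference over 30 min, ex 525/em 598 nm.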
VDR inh: inhibitors of human vitamin D receptor. P11473. VDR-SRC2-3 peptide fluorescence polarization, 2 h. Potency, µM, without a hit: max response, negative = inhibition, usual class: inhibitors. 400,000 compounds, 0.93% hits. AID 504847; further: potency means the concentration at half of the fitted maximal effect
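Reagent solutions, kept cold and dark, are dispensed first; compounds are then pinned in at 23 nl, plates briefly spun, and incubated 2 h at ambient temperature. Inhibition of VDR–SRC2-3 peptide binding is read by fluorescence polarization.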
* hit, by the source's call; ? = inconclusive; · = no result shown; ! = a repeat was not active; [ ] = remark or other dose. Unless noted, the call rests on the fitted dose curve; in most records, active means well fitted curve in the direction sought with a large enough effect; inconclusive means small, poorly fitted or top-dose-only effect, or another doubt; inactive means no such curve, though single readings can be large; an effect the other way counts as inactive or inconclusive. Unless noted, on the % scale 0 is the no-effect control and ±100 the full control effect.

SMILES | CCT modulator | PLK1 PBD block | G9a inh | Mm-Cpn inhibitor | Sfp inh | VDR inh
Cc1[nH]n(-c2ccccc2)c(=O)c1C(c1ccccc1C(=O)O)c1c(C)[nH]n(-c2ccccc2)c1=O | 1 | -4% | ? | 0% | -13% | -3%
CC1Cc2cc(S(=O)(=O)N(C)c3ccc(Br)cc3)ccc2N1C(=O)C1CC1 (configuration not stated) | · | · | 18%[59 µM] | · | · | 1%
CC1CCN(CCCCOc2ccc(Cl)cc2)CC1 | 0 | 3% | -7% | -2% | -13% | -7%
CC(C)(C)c1ccc(-c2nc(C#N)c(NCc3ccncc3)o2)cc1 | -1 | -4% | 20µM* | -1% | ? | 13%
CN(C)NC(=S)NC1CCS(=O)(=O)C1 (configuration not stated) | 0 | -1% | 50µM* | -6% | 79µM* | 18%
Cc1ccc(SCc2cc(=O)c3c(=O)n(-c4ccccc4)[nH]c3[nH]2)cc1 | 1 | -27% | 18µM* | 2% | 71µM* | -4%
COc1ccc(-n2c(-c3ccc(Cl)cc3Cl)n[nH]c2=S)c(OC)c1 | -1 | 24µM* | · | -8% | 16% | ?
COc1cccc(/C=C2\N=C(C3CCCCC3)OC2=O)c1OC | 0 | -26% | 29% | 0% | 21% | 32µM*
O=C(Nc1ccc(NC(=S)NC(=O)c2ccco2)cc1)c1ccc(Br)cc1 | 0 | -5% | · | · | · | ·
COc1ccc(N2CCN(C(=O)CCS(=O)(=O)c3cc4c(cc3Cl)NC(=O)CO4)CC2)cc1 | · | · | -22%[59 µM] | · | · | -6%
CN(C)c1ccc(N=C/C=C2\N(C)c3ccccc3C2(C)C)cc1 | 0 | -4% | 40µM* | -6% | ? | -4%
Cc1cc(=O)oc2cc(O[C@@H]3O[C@H](C(=O)O)[C@@H](O)[C@H](O)[C@H]3O)ccc12 | · | · | · | · | 12% | -7%
c1ccc(-c2n[nH]c3c2oc2ccccc23)cc1 | · | · | 9%[59 µM] | · | -22% | 4%
COc1ccc(CN2C(=O)/C(=C/c3ccc(-c4ccc(Cl)c(C(=O)O)c4)o3)SC2=S)cc1 | · | · | 32µM* | -3% | 50µM* | ·
COc1ccccc1OCc1cc(C(=O)N2CCN(C)C(c3ccccc3)C2)no1 (configuration not stated) | 0 | -10% | ? | -2% | 12% | -12%
CC(=O)Nc1ccc(NC(=O)C(C)OC(=O)c2cccc(S(=O)(=O)N3CCCC3)c2)cc1 (configuration not stated) | -1 | -4% | 40µM* | -1% | · | -6%
COc1ccc(NC(=O)c2c(NCc3cccc(OC)c3)sc3c2CCCC3)cc1 | · | · | ? | · | · | 5%
S=C(NC12CC3CC(CC(C3)C1)C2)N1CCCC1 | -1 | -9% | 12%[59 µM] | 0% | 19% | -19%
Cc1ccc(NC(=O)Cn2nnc(-c3nc(-c4ccc(Cl)cc4)no3)c2N)cc1C | · | · | ? | · | · | 12%
COc1cccc(C(=O)Nc2cccc(C(=O)OCc3cc(=O)n4c(C)csc4n3)c2)c1 | · | · | 7%[59 µM] | · | · | 10%
CCc1ccc(Cn2c(CNS(=O)(=O)c3ccc4c(c3)CCCC4)nc3cccnc32)cc1 | · | · | -1%[59 µM] | · | · | 5%
Cc1cccc(-c2nn3c(=O)cc(CN4CCN(C(=O)/C=C/c5ccccc5)CC4)nc3s2)c1 | · | · | 28%[59 µM] | · | · | -12%
Cc1ccc(-n2c(Cn3c(C)nc4ccccc43)n[nH]c2=S)cc1 | -1 | -4% | 10µM* | 1% | -21% | -12%
COC(=O)c1ccccc1NC(=O)Cn1c(SC)c(F)cnc1=O | -2 | -1% | 0.56µM* | 1% | -20% | 12%
C=CCNC(=S)Nc1sc2c(c1C(=O)OCC)CCN(C(=O)OCC)C2 | -1 | -28% | 13µM* | · | ? | -30%
Cc1ccc(SCCN2CCN(C)CC2)cc1 | 1 | -15% | 50µM* | -3% | -18% | 2%
COC(=O)c1ccc(-n2c(CCC(=O)O)ccc2-c2ccccc2)cc1 | -3 | -26% | -33%[2.33 µM] | 2% | ? | 17%
CCCCC[C@H](CC(=O)NO)C(=O)N[C@H](C(=O)N1CCC[C@H]1CO)C(C)C | · | · | 9.5µM*! | · | · | -2%
CC1CCN(C(=O)CSc2nncn2-c2ccccn2)CC1 | 1 | 27µM* | 7.1µM* | 2% | ? | ?
